Source: PubChem BioAssay AID2289 (National Center for Advancing Translational Sciences (NCATS), 2010)
Out of some 340,000 compounds screened, about 3,300 (0.97%) were called active. About 9% were inconclusive and are not listed. The call rests on the fitted dose curve; in most records, active means well fitted inhibition curve with a large enough effect; inconclusive means small, poorly fitted or top-dose-only effect, or effect the other way; inactive means flat fitted curve, though single readings scatter. The list shows a part of the results.

Assay: qHTS Assay for Modulators of miRNAs and/or Inhibitors of miR-21; further: nearly all actives have a fitted effect of over 55% in size
Details: HeLa miR-21-FLuc reporter, luciferase luminescence, 48 h; actives lower the signal
In short: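 HeLa miR-21-FLuc reporter line, endogenous miR-21; 2000 cells/well in DMEM/10% FBS; compound titration up to ~40uM final, 48 h, 37 degree Celsius; luciferase detection reagent, 15 min lysis, CCD luminescence.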
Potency means the concentration at half of the fitted maximal effect.

Potency, active:
Cc1ccc2nc3sc(C(=O)NCc4ccco4)c(N)c3cc2c1 0.521 µM
Cn1c(SCc2c(F)cccc2Cl)nnc1-c1cccs1 6.56 µM
FC(F)(F)c1cccc(N/N=C/c2ccccc2)c1 6.56 µM
Cc1ccc(-c2nc(C#N)c(NCc3ccco3)o2)cc1 4.14 µM
Cc1ccc(C(=O)COC(=O)c2cccs2)cc1 3.29 µM
CCc1ccc(C(=O)N/N=C(\C)c2ccncc2)s1 20.7 µM
CC(C)(C)C(=O)c1cnc(Nc2ccccc2)s1 2.33 µM
O=[N+]([O-])c1ccccc1/C=N/OCc1ccccc1 14.7 µM
CC(=O)N=C(N)Sc1nc2ccccc2[nH]1 2.33 µM
Cc1ccc(C(=O)Cc2cc3ccccc3oc2=O)c(C)c1 2.07 µM
Cc1cccc2c1-c1sc(C(=O)N3CCCCC3)cc1CO2 3.69 µM
C/C(=N\N=c1/sc2ccccc2n1C)c1ccccn1 11.7 µM
Cc1cccc(N/N=C/c2ccccc2O)c1 10.4 µM
Cc1c(N=Nc2ccc(N(C)C)cc2)c(=O)n(-c2ccccc2)n1C 5.21 µM
CCOC(=O)c1sc2nc3c(cc2c1N)COC(C)(C)C3 1.17 µM
Cc1ccc(/C=N/NC(=S)NC2CCCCC2)o1 5.21 µM
Cc1nnc2n(c1=O)N=C(c1ccc(Cl)cc1)CS2 1.65 µM
COCCNc1oc(/C=C/c2ccccc2)nc1C#N 2.07 µM
O=C(CCCC(=O)c1ccc(F)cc1)c1ccc(F)cc1 3.29 µM
Cc1ccc(OCC(=O)O/N=C(\N)c2ccccn2)cc1 3.29 µM
Cc1ccsc1C(=O)NN=C1CCCCCC1 3.69 µM
c1ccc(CCc2nc3ccccc3[nH]2)cc1 9.27 µM
CN(C(=O)c1cc(-c2ccc3c(c2)OCO3)on1)c1ccccc1 2.61 µM
Clc1ccccc1/C=C/c1nc(-c2cccnc2)no1 0.656 µM
CC1(C(=O)Nc2nc3ccccc3s2)CC1(Br)Br (configuration not stated) 8.26 µM
NC(=O)c1sc2nc(-c3cccs3)ccc2c1N 13.1 µM
CN1CCc2c(sc(NC(=O)C3COc4ccccc4O3)c2C(N)=O)C1 (configuration not stated) 9.27 µM
CC(C)N1CCC(=NNC(=O)c2cccs2)CC1 6.56 µM
COc1cc(SC)ccc1C(=O)Nc1ccc(C)cc1C 1.85 µM
O=C(O)c1ccccc1N/N=C/c1cc(Br)cc(Br)c1O 2.07 µM
O=C(CCCc1ccccc1)c1ccccc1 2.07 µM
Cc1ccc(/C=N/NC(=O)c2cccs2)cc1[N+](=O)[O-] 4.14 µM
N#C/C(=C/c1ccc(O)c(O)c1)c1nc2ccccc2[nH]1 3.29 µM
COc1ccccc1C(=O)OCc1nc(N)nc(Nc2ccccc2C)n1 18.5 µM
COc1ccc(-c2cc3cc(OC)c(OC)cc3c(C)n2)cc1 7.36 µM
CC1Cc2ccccc2N1C(=O)COc1ccc2c(c1)OCO2 (configuration not stated) 11.7 µM
Cc1ccc(/C=N/NC(=O)c2cccs2)s1 7.36 µM
C/C(=N/NC(=O)c1ccccc1)c1ccc(NC(=O)C(F)(F)F)cc1 4.65 µM
Cc1ccc(/C=N\Nc2cn[nH]c(=O)c2Cl)cc1 14.7 µM
O=[N+]([O-])c1cccnc1NCCc1c[nH]c2ccccc12 4.14 µM
Cc1nc2ccc(NC(=O)c3ccc4ccccc4n3)cc2s1 3.69 µM
CCOc1ncccc1C(=O)Nc1ccc2nc(C)sc2c1 8.26 µM
O=C(c1cnn(-c2cccc(F)c2)c1)c1ccccc1O 3.69 µM
Cc1ccc(-c2nnc(CCC(=O)NCC3C4CC5CC(C4)CC3C5)o2)s1 (configuration not stated) 14.7 µM
Clc1ccc(-c2nc3ccncc3[nH]2)cc1 7.36 µM
O=C(N/N=C/c1ccc2c(c1)OCO2)c1cccs1 1.65 µM
COc1ccc(-c2nc(-c3cccnc3)no2)cc1 0.826 µM
COc1ccc(-c2noc(-c3cccnc3)n2)cc1OC 6.56 µM
Cc1ccccc1Nc1nc(N)nc(COC(=O)c2ccccc2)n1 13.1 µM
CC(=O)Nc1nc(-c2ccc(Cl)cc2)ns1 1.85 µM
COc1cccc(-c2cc(C(=O)N3C(C)CCCC3C)no2)c1 (configuration not stated) 3.29 µM
O=[N+]([O-])c1cccnc1NCCc1ccccc1 5.21 µM
COc1ccc(-c2nc(-c3cccc(C)c3)no2)cc1OC 2.93 µM
O=[N+]([O-])c1cccnc1NCCNc1ncc(C(F)(F)F)cc1Cl 2.93 µM
O=[N+]([O-])c1ccc2nc(SCc3cn4ccccc4n3)[nH]c2c1 18.5 µM
C=CCC(CC(O)COCCC)C(=O)NNC(=S)Nc1ccccc1 (configuration not stated) 13.1 µM
O=C(Nc1cccnc1Cl)c1cc(-c2ccccc2O)on1 2.61 µM
COc1ccc(NC(=O)c2ccccn2)cc1OC 11.7 µM
Cc1nc2ccc(NC(=O)c3cc(Cl)ccn3)cc2s1 0.369 µM
c1ccc(Nc2nc(-c3ccccc3)ns2)cc1 0.414 µM
O=C(NC1CCCC1)c1cc(-c2ccccc2)on1 2.93 µM
Cc1ccc(COc2ccc(C)nc2[N+](=O)[O-])cc1 0.927 µM
CC(=O)Nc1ccc(/C=N/NC(=O)c2cccs2)cc1 5.85 µM
C/C(=N\N=C\c1ccc(N(C)C)cc1)c1cccc([N+](=O)[O-])c1 13.1 µM
OC1CCCN(c2c3c(nc4cc(-c5cccc(F)c5)nn24)CCCC3)C1 (configuration not stated) 2.07 µM
Cc1cccc(/C=N\Nc2cn[nH]c(=O)c2Cl)c1 18.5 µM
O=C(CCN1C(=O)S/C(=C\C=C\c2ccccc2)C1=O)Nc1ccc(O)cc1 9.27 µM
